Assay outcomes (PubChem BioAssay)
BAZ2B inh – blocks human BAZ2B. actives 4.4% (n = 360,000). Potency, µM (series often up to 114 µM), inactives show at the highest dose activity change, negative = inhibition, most hits filed as inhibitors. AlphaScreen BAZ2B-H3K14Ac peptide displacement. AID 504333. Q9UIF8; also: % is scaled to controls: 0 for no effect and ±100 for the full control effect; nearly all actives have a fitted effect of over 60% in size
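AlphaScreen displacement: compounds (up to 110uM) incubated 30 min at room temperature with a preformed 50 nM BAZ2B/50 nM biotinylated H3K14Ac peptide complex in PBS pH 7.4 with Tween-20. Donor and acceptor beads at 10 ug/mL final added, 20 min light-protected before reading.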
Sfp inh – inhibitors of Bacillus subtilis Sfp phosphopantetheinyl transferase. Potency, µM, inactives show largest response in the series, negative = inhibition, actives largely listed as inhibitors. AID 1490. actives 3.5% (n = 310,000). Biochemical Sfp PPTase activity, qHTS. Q9F4F7;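 also: the enzyme is Sfp with the accession as filed and its product quenches rhodamine fluorescence; 0% = enzyme reaction without inhibitor and -100% = no enzyme wells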
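Fluorescence-quenching assay with 15 nM Sfp, 5 uM rhodamine-CoA and 12.5 uM BHQ-2-labelled ybbR peptide in pH 7.6 Hepes/MgCl2 buffer. Enzyme was pre-incubated with compound for 15 min at room temperature. Rate was taken from the 30-min fluorescence change (525/598 nm).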
L3MBTL1 block – L3MBTL1 (human) inhibition; AlphaScreen L3MBTL1–H3K9me1 peptide binding; Potency, µM (top dose mostly 57.1 µM), without a hit: top-dose activity, negative = inhibition, usual class: inhibitors; actives 0.66% (n = 230,000); also: % is scaled to controls: 0 for no effect and ±100 for the full control effect; nearly all actives have a fitted effect of over 60% in size
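Displacement of a biotinylated histone H3(1-15) peptide monomethylated at Lys9 (75 nM) from L3MBTL1 (50 nM) was measured by AlphaScreen after a 30 min room-temperature compound incubation; cefsulodin titration served as intraplate control.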
HP1b chromo inh – blocks HP1-beta chromodomain binding to methylated histone tails; AlphaScreen HP1-beta / biotin-H3K9me3 peptide binding; actives 0.56% (n = 390,000); AID 540317; Potency, µM (titrated, usually from 114 µM), for the others: at the highest dose activity change, negative = inhibition, actives largely listed as inhibitors; P83916; also: nearly all actives have a fitted effect of over 70% in size
Target sequence (P83916 whole entry, looked up): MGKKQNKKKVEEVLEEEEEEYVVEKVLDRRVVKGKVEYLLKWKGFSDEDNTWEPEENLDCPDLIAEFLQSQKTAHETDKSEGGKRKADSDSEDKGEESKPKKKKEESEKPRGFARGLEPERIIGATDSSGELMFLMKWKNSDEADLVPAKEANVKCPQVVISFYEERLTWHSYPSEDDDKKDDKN
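HP1-beta protein (50 nM final) preincubated 30 min at room temperature with biotinylated H3(1-18)K9me3 peptide (50 nM) in PBS pH 7.4, 0.01% Tween-20, then compound added for 30 min. AlphaScreen streptavidin donor/nickel chelate acceptor beads (10 ug/mL final), 30 min dark, luminescence read.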
JMJD2A Tudor – JMJD2A Tudor domain (human) inhibition; O75164; AlphaScreen JMJD2A-Tudor / H3K4me3 peptide binding; Potency, µM (top dose mostly 114 µM), for inactives: top-dose activity change, negative = inhibition, most hits filed as inhibitors; actives 4.4% (n = 390,000); AID 504339; also: % is scaled to controls: 0 for no effect and ±100 for the full control effect; nearly all actives have a fitted effect of over 50% in size
G9a block – G9a (human) methyltransferase inhibition | Q96KQ7 | G9a H3K9 monomethylation, AlphaScreen, 2 h | Potency, µM (highest dose often 102 µM), for inactives: at the highest dose activity, negative = inhibition, actives largely listed as inhibitors | actives 8.8% (n = 350,000); also: % is scaled to controls: 0 for no effect and ±100 for the full control effect; nearly all actives have a fitted effect of over 75% in size
Target sequence (Q96KQ7 913-1193 limits assumed): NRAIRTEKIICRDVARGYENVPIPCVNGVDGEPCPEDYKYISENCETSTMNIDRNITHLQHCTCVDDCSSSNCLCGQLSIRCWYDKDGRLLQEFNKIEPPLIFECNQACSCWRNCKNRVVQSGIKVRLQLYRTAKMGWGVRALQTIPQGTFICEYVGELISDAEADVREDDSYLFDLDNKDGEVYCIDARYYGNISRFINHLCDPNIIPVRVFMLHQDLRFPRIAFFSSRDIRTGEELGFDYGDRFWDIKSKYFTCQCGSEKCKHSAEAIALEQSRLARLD
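Readings reflect AlphaScreen signal from monomethyl-H3K9 antibody detection. HMT at 20 nM; substrate b-H3K9 500 nM; cofactor SAM 20 uM; 2 h RT reaction; compounds tested as titrations in qHTS with 15 min preincubation.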
An asterisk follows results filed as active; ! = repeats disagree; [ ] = dose if it differs, or a comment. Rows were chosen to be rich in hits. Some 12% of all compounds tested hit in one or more screens of this group. Calls follow the shape of the dose curve; as a rule, active = well fitted curve in the direction sought with a large enough effect; inconclusive = small, poorly fitted or top-dose-only effect, or another doubt; inactive = no such curve, though single readings can be large; an effect the other way counts as inactive or inconclusive. Potency is read from the fitted curve at half-maximal effect.

`Cc1ccc2cc(C)c3nnc(SCc4ccc(C(=O)O)cc4)n3c2c1C` gave BAZ2B inh inconclusive, Sfp inh -7%, HP1b chromo inh 27% and JMJD2A Tudor 40µM*.
`S=c1[nH]nc(-c2ccco2)n1-c1ccc(Br)cc1` gave HP1b chromo inh inconclusive and JMJD2A Tudor 25µM*.
Nc1cc(Cl)ccc1Oc1ccc(Cl)cc1 was read as BAZ2B inh -7%, Sfp inh -10%, L3MBTL1 block 4%, HP1b chromo inh 58%, JMJD2A Tudor -3% and G9a block -35%.
For CSC1=NC(C)(C)C=C(/C=C/c2ccc(Cl)cc2Cl)N1 the results were BAZ2B inh inconclusive, Sfp inh -18%, L3MBTL1 block -7%, HP1b chromo inh inconclusive, JMJD2A Tudor inconclusive and G9a block 50µM*.
O=S(=O)(c1ccccc1C(F)(F)F)N1CCN(c2nc(-c3ccccc3)nc3ccccc23)CC1 was read as HP1b chromo inh 0% and JMJD2A Tudor -7%.
`c1ccc(-c2nc(N3CCOCC3)c3ccccc3n2)nc1` gave BAZ2B inh inconclusive, Sfp inh 14µM*, HP1b chromo inh 42%, JMJD2A Tudor -33% and G9a block inconclusive.
Screening CC1CCN(C(=O)C2CCCN2S(=O)(=O)c2ccc(Cl)cc2)CC1 (stereo not given) returned BAZ2B inh -19%, Sfp inh 8%, HP1b chromo inh 33%, JMJD2A Tudor -8% and G9a block -1%.
For O=C(Nc1n[nH]c(=S)s1)c1ccc2ccccc2c1 the results were BAZ2B inh -27%, Sfp inh inconclusive, HP1b chromo inh 15% and JMJD2A Tudor -15%.
For COc1cccc(CNS(=O)(=O)c2ccc(-c3cc(C(F)(F)F)on3)s2)c1 the results were BAZ2B inh 11%, HP1b chromo inh 24%, JMJD2A Tudor -11% and G9a block 7%[59 µM].
COc1ccc(NC(=O)CN2CCN(CC(=O)Nc3ccc(F)cc3)CC2)c(OC)c1 was read as BAZ2B inh 7%, Sfp inh 0%, HP1b chromo inh 25%, JMJD2A Tudor 0% and G9a block 4%.
For CNc1oc(-c2ccc(COc3ccc(C)cc3)o2)nc1C#N the results were BAZ2B inh -1%, HP1b chromo inh 13%, JMJD2A Tudor -11% and G9a block -34%[59 µM].
`COc1ccc(Cl)cc1/C=C1/C(=O)ON=C1C` gave BAZ2B inh -27%, Sfp inh 50µM*, HP1b chromo inh 13%, JMJD2A Tudor -29% and G9a block inconclusive.
N#Cc1c(-c2ccc(F)cc2)cc(-c2cccs2)nc1SCC(=O)O was read as BAZ2B inh -35%, Sfp inh 2%, HP1b chromo inh 102%, JMJD2A Tudor -24% and G9a block 16%.
`CSc1nc2ccc(NC(=O)c3ccc(=O)[nH]c3)cc2s1` gave BAZ2B inh -1%, Sfp inh 2%, HP1b chromo inh -1%, JMJD2A Tudor -4% and G9a block 50µM*.
Screening COCCn1c(SCC(=O)Nc2sccc2C(N)=O)nc2cc(Cl)ccc2c1=O returned BAZ2B inh -35%, Sfp inh -15%, L3MBTL1 block -8%, HP1b chromo inh 15%, JMJD2A Tudor -15% and G9a block 45µM*.
C/C(CC(=O)NC1CCCCCC1)=N\NC(=O)c1cnccn1 was read as BAZ2B inh -4%, Sfp inh -11%, L3MBTL1 block 6%, HP1b chromo inh 12%, JMJD2A Tudor 2.2µM* and G9a block inconclusive.
C=CCNCCCCOc1c(Cl)cc(C)cc1Br was read as BAZ2B inh inconclusive, Sfp inh -5%, L3MBTL1 block -2%, HP1b chromo inh 34%, JMJD2A Tudor 8% and G9a block inconclusive.
For CN(C)S(=O)(=O)c1ccc(NC(=O)CCCNC(=O)c2ccc(Cl)cc2)cc1 the results were BAZ2B inh 4%, Sfp inh 8%, HP1b chromo inh 16%, JMJD2A Tudor -3% and G9a block 0%.
`CCCNC(=S)Nc1ccc2nc(-c3ccccn3)c(-c3ccccn3)nc2c1` gave BAZ2B inh 0%, Sfp inh 18µM*, L3MBTL1 block -4%, HP1b chromo inh 42%, JMJD2A Tudor -11% and G9a block 13µM*.
`CC(C)(C)[C@H](NC(=O)c1ccc(N)c(Cl)c1)C(=O)N1CCC[C@H]1C(=O)N[C@H](C#N)Cc1nn[nH]n1` gave BAZ2B inh -38%, L3MBTL1 block 2% and G9a block inconclusive.
For CCOC(=O)Cc1csc(NC(=O)NC2(C(F)(F)F)Oc3ccc(Cl)cc3O2)n1 (stereo not given) the results were BAZ2B inh -7%, Sfp inh 56µM*, HP1b chromo inh 7%, JMJD2A Tudor inconclusive and G9a block 25µM*.
Screening CCOC(=O)C1CCCN(Cc2ccccc2C)C1 (stereo not given) returned BAZ2B inh 71µM*, Sfp inh 3%, HP1b chromo inh inconclusive, JMJD2A Tudor 5µM* and G9a block 2.5µM*.
`CC(C)OC(=O)c1cc(NC(=O)C2C3C=CC(O3)C2C(=O)O)cc(C(=O)OC(C)C)c1` (stereo not given) gave BAZ2B inh inconclusive, Sfp inh 7%, HP1b chromo inh 73%, JMJD2A Tudor inconclusive and G9a block 50µM*.
Screening C=CCNCCOc1ccc(C)cc1[N+](=O)[O-] returned BAZ2B inh 40µM*, Sfp inh -12%, L3MBTL1 block 8%, HP1b chromo inh inconclusive and JMJD2A Tudor 50µM*.
Screening O=C(O)CCc1ccc(-c2ccccc2)n1-c1cccc(C(=O)O)c1 returned BAZ2B inh inconclusive, Sfp inh 71µM*, HP1b chromo inh 15%, JMJD2A Tudor inconclusive and G9a block -12%[2.33 µM].
